PostGolgi ctrl: growth inhibition of yeast control strain, primary screen, counter-screen for post-Golgi transport modulator project; efflux-deficient yeast background strain, growth absorbance A615, 16 h; inhibition, % at 10 µM; hit rate 5% among 98,000
CYP2C9 inh: blockers of cytochrome P450 2C9 activity – biochemical, luminescence, ADME assay, primary screen | CYP2C9 Supersomes, luciferin-H conversion | inhibition, % at 5 µM | hit rate 20% among 96,000 | AID 777, 2007;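 active = blocking of liver enzyme CYP2C9 beyond about 50% at 5 µM, limit read from the data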
CYP2C19 activ: human CYP2C19 activators, primary screen, biochemical, luminescence; recombinant CYP2C19, luciferin-H EGE luminescence; hits give high values; 0 = fully inhibited enzyme, 1 = untreated enzyme; activation factor at 5 µM; 96,000 tested, under 10 active; AID 1025, 2008;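 active = activation factor of at least 2 at 5 µM in the primary screen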;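 note: 0 = wells with 2.5 mM tranylcypromine and 1 = vehicle-only wells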
Target sequence (P33261 whole entry, looked up): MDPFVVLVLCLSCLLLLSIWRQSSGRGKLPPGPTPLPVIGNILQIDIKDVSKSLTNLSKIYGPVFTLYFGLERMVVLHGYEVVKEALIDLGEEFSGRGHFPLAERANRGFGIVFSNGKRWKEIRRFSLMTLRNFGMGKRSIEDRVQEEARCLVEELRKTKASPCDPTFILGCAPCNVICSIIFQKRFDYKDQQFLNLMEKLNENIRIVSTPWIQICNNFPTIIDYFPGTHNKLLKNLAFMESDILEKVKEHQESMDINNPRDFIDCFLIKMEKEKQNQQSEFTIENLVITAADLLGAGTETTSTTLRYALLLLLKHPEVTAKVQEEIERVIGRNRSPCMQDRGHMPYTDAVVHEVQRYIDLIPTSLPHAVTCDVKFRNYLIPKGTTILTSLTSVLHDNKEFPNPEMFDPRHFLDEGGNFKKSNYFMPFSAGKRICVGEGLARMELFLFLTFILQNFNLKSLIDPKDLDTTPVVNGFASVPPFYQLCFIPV
CYP2C19 inhib: blockers of cytochrome P450 2C19 activity – biochemical, luminescence, ADME assay, primary screen | hit rate 21% among 96,000 | AID 778, 2007 | inhibition, % at 5 µM | CYP2C19 Supersomes, luciferin-H EGE luminescence, 30 min;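 active = CYP2C19 inhibition above a set limit at 5 µM in the primary screen, cut at about 50% in these data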;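 note: plate controls were negative control wells for no effect and 2.5 mM tranylcypromine positive control for full effect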
PostGolgi yeast: phenotypic screen on post-Golgi transport, primary screen. post-Golgi transport phenotypic cell assay. inhibition, % at 10 µM. hit rate 0.9% among 98,000. AID 739, 2007;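 note: yeast cells grown in 1536-well plates; yeast grown about 18 h at 30C before absorbance read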
CYP2C9 act: human CYP2C9 activators, primary screen, biochemical, luminescence; activation factor at 5 µM; AID 1024, 2008; hit rate 1.4% among 96,000; Cytochrome P450 2C9 (Homo sapiens), P11712; recombinant CYP2C9, luciferin-H conversion; hits give high values; factor 1 = untreated enzyme, 0 = blocked;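 active = activation factor of 2 or more for CYP2C9 at a 5 µM dose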;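 note: 0 = sulfaphenazole-blocked wells and 1 = vehicle-only wells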
The depositor's hits bear a star; . = no result shown. This is a sample that favours compounds with a hit; in the whole collection about 32% have one here. Cut-off read from the data, not from the text of the source, unless noted: active = inhibition above about 30%; inactive = the rest.

SMILES | PostGolgi ctrl | CYP2C9 inh | CYP2C19 activ | CYP2C19 inhib | PostGolgi yeast | CYP2C9 act
COC(=O)COc1ccc(NC(=O)C2CCCO2)cc1 (stereo unspecified) | 1 | 4 | 0.8 | 18 | -11 | 1
O=C(O)COCc1nc2ccccc2[nH]1 | 21 | 1 | 1 | 3 | -5 | 1
CC(C)C1=NN2C(=N)CC(=O)N=C2S1 | -12 | 8 | 1 | 5 | -14 | 0.9
Cc1sc2nc(SCc3nc(-c4cccs4)no3)n(-c3ccccc3)c(=O)c2c1C | 0 | 66* | 0.8 | 20 | -9 | 0.3
COc1cccc(N2CC34C=CC(O3)C(C(=O)O)C4C2=O)c1 (stereo unspecified) | 0 | 10 | 1.2 | -16 | -9 | 0.9
Cc1ccc(Nc2nc(N)nc(CN3CCN(C)CC3)n2)cc1C | 7 | -11 | 1.2 | -17 | 0 | 1.1
C=CCn1c(SCc2ccccc2)nc2scc(-c3ccc(C)o3)c2c1=O | 3 | 27 | 0.9 | 12 | -24 | 0.7
O=C(Cn1nc(-c2ccc(Cl)cc2)ccc1=O)N1CCN(c2ccccc2)CC1 | 15 | 52* | 0.7 | 25 | -4 | 0.5
O=C(Nc1cccc(C(F)(F)F)c1)c1cc(-c2cccs2)on1 | 11 | -147 | 1.1 | -6 | 8 | 2.5*
O=C(NCc1ccccc1)c1n[nH]nc1-c1ccccc1O | . | 52* | 0.3 | 73* | . | 0.5
C=C(C)Cn1c(CCNC(=O)C(C)(C)C)nc2ccccc21 | 4 | -2 | 0.7 | 27 | 4 | 1
O=C(NCc1cccs1)c1cccc(Nc2nc3ccc(Br)cc3[nH]2)c1 | 1 | 83* | 0.7 | 33 | 4 | 0.2
O=S(=O)(Nc1nc2ccccc2nc1NCc1ccco1)c1ccc(Cl)cc1 | 38* | 98* | 0.5 | 51* | -8 | 0
CCOC(=O)c1nn(-c2ccccc2)c(C#N)c1NC(=O)c1nn(CC)cc1Br | 44* | 72* | 0.8 | 25 | 19 | 0.3
O=C(NCCc1cccc(F)c1)[C@@H]1CSC2c3ccccc3C(=O)N21 (stereo partly specified) | 7 | 28 | 0.8 | 21 | 4 | 0.7
CCc1cc(C(=O)OC)c(NC(=O)CCCC(=O)O)s1 | -5 | 5 | 1 | -1 | -7 | 1
CS(=O)(=O)N1CCN(c2c(Cl)cccc2[N+](=O)[O-])CC1 | 10 | 15 | 0.8 | 21 | -3 | 0.8
Cc1ccc(S(=O)(=O)NCCC(=O)NCCN2CCCCCC2)cc1 | -5 | -37 | 1.2 | -19 | 6 | 1.4
Cc1ccc(N2C(=O)c3n[nH]c(C)c3C2c2ccccn2)cc1 (stereo unspecified) | 13 | 18 | 0.8 | 17 | 1 | 0.8
CCOC(=O)N1CCN(C(=O)CCCn2c(=S)[nH]c3ccccc3c2=O)CC1 | 11 | 22 | 0.5 | 52* | 1 | 0.8
O=C(Oc1ccc(N(Cc2cccs2)C2=NS(=O)(=O)c3ccccc32)cc1)c1ccccc1F | -5 | 97* | 0.3 | 69* | -6 | 0
Cc1cc(F)ccc1S(=O)(=O)Nc1ccccc1C(=O)Nc1ccc2[nH]c(=O)[nH]c2c1 | 1 | 81* | 0.9 | 9 | -11 | 0.2
Cc1nc(-c2cccc(S(=O)(=O)N3CCOCC3)c2)cs1 | 6 | 66* | 0.2 | 76* | 14 | 0.3
COC(=O)CCP(=O)(O)Cc1ccccc1CP(=O)(O)CCC(=O)OC | -3 | 2 | 1 | -1 | 4 | 1
CC12C(=O)N(c3nccs3)C(=O)C1C1C=CC2C1 (stereo unspecified) | 1 | 3 | 0.4 | 65* | -1 | 1
SMILES | PostGolgi ctrl | CYP2C9 inh | CYP2C19 activ | CYP2C19 inhib | PostGolgi yeast | CYP2C9 act
O=C1CC2C(CC(OC(=O)c3ccc(-c4ccccc4)cc3)C2CO)O1 (stereo unspecified) | 5 | 72* | 0.5 | 48 | -2 | 0.3
COCCCNC(=O)CCCn1c(=O)[nH]c2ccccc2c1=O | -1 | 0 | 1.1 | -8 | 3 | 1
CCOC(=O)C1CCCN(C(=O)c2cc3c(-c4cccc(OC)c4)nn(C)c3s2)C1 (stereo unspecified) | 8 | 68* | 0.6 | 37 | -3 | 0.3
O=S(=O)(c1ccc(C2=CSC3=NCCN23)cc1)N1CCOCC1 | 5 | 11 | 0.4 | 56* | -13 | 0.9
NC(=O)CSc1nc(O)cc(=O)n1-c1ccccc1 | 17 | -6 | 1.1 | -6 | -5 | 1.1
COC(=O)c1ccc(CS(=O)(=O)c2ccc(C)cc2)cc1 | 5 | 58* | 0.7 | 32 | 0 | 0.4
CCS(=O)(=O)NCCc1cc2c(OC)ccc(OC)c2[nH]c1=O | -2 | . | . | . | -5 | .
COc1ccc(N2C(=O)c3ccccc3NC23C(=O)N(C)c2ccccc23)cc1 (stereo unspecified) | 2 | 31 | 0.9 | 6 | -3 | 0.7
O=C(Cn1c(=O)n(Cc2ccco2)c(=O)c2c3c(sc21)CCCCC3)c1ccccc1 | 4 | 53* | 0.6 | 37 | -3 | 0.5
CC(C)CC(=O)NN1CCCCC1 | 3 | 9 | 1 | 0 | 9 | 0.9
CNC(=O)COc1ccc(-c2nn(C)c(=O)c3ccccc23)cc1 | 12 | -4 | 1 | -2 | -6 | 1
O=C(CSc1nnc(COc2cccc3ccccc23)o1)N1CCN(C(=O)c2ccco2)CC1 | -3 | . | . | . | -13 | .
O=C(NCc1ccc2c(c1)OCO2)C1CC(c2ccc(Cl)c(Cl)c2)=NO1 (stereo unspecified) | 0 | 8 | 0.9 | 6 | 5 | 0.9
N#CCCn1c(C(C#N)(CCC#N)CCC#N)nc2ccccc21 | -6 | -8 | 1.1 | -12 | 3 | 1.1
CC(C)CC(NC(=O)c1ccc(Cl)cc1)C(=O)OCC(=O)c1ccc2c(c1)NC(=O)CO2 (stereo unspecified) | 32* | 36 | 0.7 | 27 | -14 | 0.6
CCOC(=O)N1CCC(NC(=O)C(CC(C)C)NC(=O)C2CCC(C)CC2)CC1 (stereo unspecified) | 11 | 3 | 0.6 | 38 | 1 | 1
CC(C)CCC(C)N=Cc1c(O)n(Cc2ccccc2)c(=O)c2ccccc12 (stereo unspecified) | 1 | 86* | 1 | -4 | -5 | 0.1
CSc1nc2cc(S(=O)(=O)N3CCOCC3)ccc2s1 | 4 | 63* | 0 | 99* | -18 | 0.4
O=C(c1ccc(Cl)cc1)N1CCC(O)(CSc2ccc(Cl)cc2)CC1 | 45* | 28 | 0.8 | 23 | -4 | 0.7
CC1=C(C(=O)N2CCCCC2)C(c2cccs2)NC(=O)N1 (stereo unspecified) | 7 | -36 | 1.2 | -16 | 2 | 1.4
Cn1cc(CC(=O)N2CCN(c3ccc(Cl)cc3)CC2)c2ccccc21 | 3 | -105 | 0.3 | 71* | 0 | 2.1*

Screening results from PubChem.
